Measurements: PubChem BioAssay (Tox21)
Values joined by “and” are separate entries in the source; they are usually repeats but may differ in a detail not shown here. Equal entries are not always repeated. Records with an inconclusive call do not appear. Where a call stands in place of a potency, no number is given. Active and inactive are the calls of the source. The call rests on the fitted dose curve.

Assay: qHTS assay for small molecule agonists of the p53 signaling pathway (AID 651631); further: nearly all actives have a fitted effect of over 15% in size
Conditions: HCT-116 p53RE-bla reporter, beta-lactamase FRET ratio, 16 h; series mostly up to 73.3 µM
Source text: U.S. Tox21 Program National Center for Advancing Translational Sciences [NCATS] NIH Chemical Genomics Center [NCGC] U.S. Environmental Protection Agency [EPA] National Institutes of Environmental Health Sciences [NIEHS] National Toxicology Program [NTP] U.S. Food and Drug Administration [FDA] Tox21 Assay Overview: p53, a tumor suppressor protein, is activated following cellular insult, including DNA damage and other cellular stresses. The activation of p53 regulates cell fate by inducing DNA repair, cell cycle arrest, apoptosis, or cellular senescence. The activation of p53, therefore, is a good indicator of DNA damage and other cellular stresses. The CellSensor p53RE-bla HCT-116 cell line (Invitrogen) contains a stably integrated beta-lactamase reporter gene under control of the p53 response elements. The activation of the reporter gene under culture conditions can be detected by fluorescence intensity. This cell line was used to screen the Tox21 compound library in a 1536-well plate format and to identify agonists that activate the p53 signaling pathway.
Tox21 Assay Protocol Summary: The p53RE-bla cells were dispensed at 4,000 cells/5 ul/well in 1536-well black wall/clear bottom plates using a Multidrop dispenser. After the assay plates were incubated at a 37 C/5% CO2 incubator for 5 hours, 23 nL of compounds dissolved in DMSO, positive controls or DMSO only was transferred to the assay plate by a pin tool. The plates were incubated at 37 C for 16 hours. After 1 uL of LiveBLAzerTM B/G FRET substrate was added using a Flying Reagent Dispenser, the plates were incubated at room temperature for 2 hours, and fluorescence intensity was measured by an Envision plate reader.
Potency means the concentration at half of the fitted maximal effect.

Row | SMILES | Potency
1 | N#CCCCCC#N | inactive
2 | ClCc1ccccn1 | inactive
3 | CCOP(=O)(OCC)OCC | inactive
4 | COC(=O)Nc1nc2ccccc2[nH]1 | 7.7 µM (active) and 13.7 µM (active)
5 | Clc1ccc(C(Cl)(Cl)Cl)cc1 | inactive
6 | Brc1ccc(Br)cc1 | inactive
7 | C=C(C)C#N | inactive
8 | CC(C)CON=O | inactive
9 | C[C@]12CCC(=O)C=C1CC[C@@H]1[C@@H]2CC[C@@]2(C)[C@H]1CC[C@]2(C)O | 21.7 µM (active)
10 | COP(=O)(NC(C)=O)SC (stereo not given) | inactive
11 | CN(C)c1ccccc1 | inactive
12 | CCCCOCCOC(C)=O | inactive
13 | Clc1cccc(C(Cl)(Cl)Cl)n1 | inactive
14 | CCCCOC(=O)COC(=O)c1ccccc1C(=O)OCCCC | inactive
15 | C[C@]12CC[C@H]3[C@@H](CCC4=CC(=O)CC[C@@H]43)[C@@H]1CC[C@@H]2O | inactive
16 | CCCCOCC1CO1 (stereo not given) | inactive
17 | N#CC(c1ccccc1)c1ccccc1 | inactive
18 | CNC(=O)Oc1cccc2c1OC(C)(C)C2 | inactive
19 | NC(=O)CN1CCCC1=O | inactive
20 | CCC/C=N/O | inactive

Row | SMILES | Potency
21 | O=C1CCCO1 | inactive
22 | CC1=C(C(=O)Nc2ccccc2)SCCO1 | inactive
23 | COP(=S)(OC)Oc1ccc(S(=O)(=O)N(C)C)cc1 | inactive
24 | O=P(OCCCl)(OCCCl)OCCCl | inactive
25 | CC(O)CN(CC(C)O)CC(C)O (stereo not given) | inactive
26 | c1ccc(C2CO2)cc1 (stereo not given) | inactive
27 | OC(c1ccc(Cl)cc1)(c1cncnc1)c1ccccc1Cl (stereo not given) | inactive
28 | CCCCC(C#N)(Cn1cncn1)c1ccc(Cl)cc1 (stereo not given) | inactive
29 | CS(=O)(=O)NC(=O)c1cc(Oc2ccc(C(F)(F)F)cc2Cl)ccc1[N+](=O)[O-] | inactive
30 | CCOP(=S)(OCC)SCSC(C)(C)C | inactive
31 | COc1ccc(C=O)cc1OC | inactive
32 | CCCCCCCCCCCCCl | inactive
33 | N#Cc1c(Cl)c(Cl)c(Cl)c(C#N)c1Cl | 21.3 µM (active) and 30.6 µM (active)
34 | CC(C)(O)C#N | inactive
35 | CCOS(=O)(=O)OCC | inactive
36 | COc1ccc(CO)cc1 | inactive
37 | O=NN(c1ccccc1)c1ccccc1 | inactive
38 | O=C(O)c1nn(Cc2ccc(Cl)cc2Cl)c2ccccc12 | inactive
39 | CC[n+]1c(-c2ccccc2)c2cc(N)ccc2c2ccc(N)cc21 | 3.35 µM (active) and 10.6 µM (active) and 2.16 µM (active)
40 | ClC(Cl)(Cl)c1ccccc1 | inactive
